# Screening results deposited in PubChem BioAssay by National Center for Advancing Translational Sciences (NCATS).
# Sampled rows, rich in hits. Any-hit rate of the full collection: about 2.5%.
# ClpP mod: qHTS Assay for Activators of ClpP; purified B. subtilis ClpP, FRET peptide cleavage, 20 min; 340,000 compounds, 1.9% hits; Potency, µM (highest dose often 57.5 µM), for inactives: at the highest dose activity change, negative = active; AID 651965, 2013; active = well fitted falling curve with a large enough effect; inconclusive = small, poorly fitted or top-dose-only effect; inactive = no such curve, though single readings can be large or run the other way; note: potency is the fitted concentration of half-maximal effect; the source files actives as falling curves though it sought activators and does not explain the sign; nearly all actives have a fitted effect of over 65% in size
# Target sequence (P80244 whole entry, looked up): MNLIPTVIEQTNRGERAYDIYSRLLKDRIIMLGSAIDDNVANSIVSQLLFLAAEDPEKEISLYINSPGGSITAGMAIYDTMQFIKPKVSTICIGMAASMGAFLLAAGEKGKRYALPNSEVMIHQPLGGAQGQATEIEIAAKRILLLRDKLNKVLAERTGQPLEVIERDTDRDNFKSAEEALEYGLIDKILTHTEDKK
#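 FRET quenching reversal measured ClpP activation: 10 microg/mL B. subtilis ClpP at pH 8 with the FRET-FV decapeptide, read at 430 nm after 320 nm excitation. The 20-min minus 0-min signal was scaled between DMSO/no-enzyme wells and ADEP (5.8 microM final).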
# Anesthetic bind: qHTS Assay for Identification of Novel General Anesthetics | apoferritin/1-aminoanthracene competitive binding, fluorescence | Potency, µM (highest dose often 77.5 µM), without a hit: top-dose activity change, negative = displacement, actives largely listed as inhibitors | 350,000 compounds, 0.074% hits; note: potency is the fitted concentration of half-maximal effect; % is set by controls: 0 for no effect and ±100 for the full control effect; nearly all actives have a fitted effect of over 20% in size
# Target sequence (P02791 2-175 limits assumed): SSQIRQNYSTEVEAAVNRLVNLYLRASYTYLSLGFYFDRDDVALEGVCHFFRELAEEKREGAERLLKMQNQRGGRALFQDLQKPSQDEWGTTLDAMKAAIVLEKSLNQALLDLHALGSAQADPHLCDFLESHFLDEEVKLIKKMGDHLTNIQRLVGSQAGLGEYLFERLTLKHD
#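 In PBS, apoferritin at 10 uM is loaded with 1-AMA from a 50% saturated solution. After 10 min of compound exposure at ambient temperature, reduced 535 nm fluorescence indicates probe displacement.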
# rTrxR1 inhibitor: qHTS Assay for Inhibitors of Mammalian Selenoprotein Thioredoxin Reductase 1 (TrxR1): qHTS | Thioredoxin reductase 1, cytoplasmic (Rattus norvegicus), O89049 | 390,000 compounds, 1% hits | AID 588453, 2011 | recombinant rTrxR1, NADPH fluorescence consumption, selenite substrate | Potency, µM (highest dose often 114 µM), inactives show at the top dose activity change, negative = inhibition, actives largely listed as inhibitors; note: potency is the fitted concentration of half-maximal effect; % is set by controls: 0 for no effect and ±100 for the full control effect; nearly all actives have a fitted effect of over 65% in size
#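 Rat TrxR1 (90 nM in the dispensed reagent) was pre-reduced with 400 uM NADPH for 5 min at room temperature, then incubated with compound for 15 min. After 400 uM selenite was added, NADPH fluorescence (Ex 340/Em 450 nm) was followed for 8 min.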
# miR-21 reporter: qHTS Assay for Modulators of miRNAs and/orActivators of miR-21. HeLa miR-21 FLuc reporter, luciferase, 48 h. Potency, µM (highest dose often 38.3 µM), inactives show top-dose activity change, positive = activation, usual class: activators. 340,000 tested, under 10 active;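 note: % of control where 0% means no effect; miR-21 action dims this reporter so a rising signal means less miR-21 action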
#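 Compounds were titrated across several concentrations (up to approximately 40 uM) and incubated 48 hours with HeLa miR-21-FLuc reporter cells (miR-21 target sequence downstream of FLuc, endogenous miR-21). Readout was firefly luciferase luminescence after lytic detection reagent.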
# TrxR1 substrate: qHTS Assay for Substrates of Mammalian Selenoprotein Thioredoxin Reductase 1 (TrxR1): qHTS; 390,000 compounds, 0.01% hits; purified TrxR1 substrate turnover, NADPH consumption readout; Thioredoxin reductase 1, cytoplasmic (Rattus norvegicus), O89049; Potency, µM (titrated, usually from 114 µM), for the others: top-dose activity change, negative = substrate turnover; note: potency is the fitted concentration of half-maximal effect; % is set by controls: 0 for no effect and ±100 for the full control effect; nearly all actives have a fitted effect of over 50% in size
#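 Rat TrxR1, dispensed at 90 nM, was prereduced with 400 uM NADPH (final) for 5 min at ~22 deg C, then incubated with compound 15 min before 400 uM selenite. A first-read NADPH fluorescence drop versus no-compound background flagged substrates.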
# * hit, by the source's call; ? = inconclusive; / = no result shown; [ ] = dose if it differs, or a comment. Unless noted, calls come from the whole dose curve; as a rule, active = well fitted curve in the direction sought with a large enough effect; inconclusive = small, poorly fitted or top-dose-only effect, or another doubt; inactive = no such curve, though single readings can be large; an effect the other way counts as inactive or inconclusive.
SMILES,ClpP mod,Anesthetic bind,rTrxR1 inhibitor,miR-21 reporter,TrxR1 substrate
CCCOc1ccccc1C1C(C(=O)OC)=CN(C(C)C)C=C1C(=O)OC,16µM*,346%,58%[57.1 µM],0%,258%[57.1 µM]
CCC(=O)Nc1cc2c(C)cc(=O)oc2cc1C,32µM*,-1%,4%,1%,43%
O=Cc1c(Cl)nc2ccccn2c1=O,/,-12%,18µM*,2%,21%
CCCCC(CC)Cn1c(Oc2ccccc2)nc2c1c(=O)n(C)c(=O)n2C (stereo not drawn),2%,1%,-1%,4%,-8%
CC(NC(=O)c1cccc(NC(=O)c2nsc3ccccc23)c1)c1ccccc1 (stereo not drawn),92%,51%,8%[57.1 µM],-7%,-3%[57.1 µM]
CCc1ccccc1NC(=O)CN(C)Cc1c(O)ccc2ccccc12,/,-1%,40µM*,1%,6%
Cc1ccccc1NC(=O)CSc1nc2nccnc2c(=O)n1CCc1c[nH]c2ccccc12,0%,0%,3%,-2%,-1%
O=C(Cc1c(O)c2ccccc2[nH]c1=O)NC1CCCCCCC1,32µM*,-23%,-14%[57.1 µM],-11%,16%[57.1 µM]
O=C(CSc1nnc(SCc2ccccc2)s1)N/N=C/C=C/c1ccccc1[N+](=O)[O-],1%,-13%,10%[57.1 µM],-8%,-9%
COc1ccc(OC)c(S(=O)(=O)NCC(c2cccs2)S(=O)(=O)c2ccc(F)cc2)c1 (stereo not drawn),2%,24%,3.2µM*,?,2%[57.1 µM]
CN(CC(=O)Nc1ccc(F)cc1F)S(=O)(=O)c1cccc2nsnc12,0%,-3%,-9%,-4%,-11%
O=[N+]([O-])c1c(Nc2cccc(O)c2)cc(Cl)c2nonc12,/,?,0.89µM*,?,-16%
CCCCOc1ccc(C(=O)CCN2CCCCC2)cc1,2%,?,3.2µM*,0%,12%
CC(C)n1ncc2c(C(=O)NCCc3ccc(S(N)(=O)=O)cc3)cc(C3CC3)nc21,32µM*,/,18%,/,72%
COc1ccc(C(=O)N/C(=C\c2ccco2)C(=O)OCc2ccco2)cc1,1%,5%,-80%,-6%,-22%[57.1 µM]
CCOC(=O)c1cc2c(ccn2C)n1CC(=O)N(Cc1ccccc1)c1ccc(F)cc1,-10%,3%,1%,12%,-2%
CCOC(=O)c1c(-c2ccc(-c3ccccc3)cc2)csc1NC(=O)c1cccc(N2C(=O)CCC2=O)c1,16µM*,6%,22%,2%,18%
Cc1ccc(S(=O)(=O)c2c(N)n(-c3ccccc3)c3nc4ccccc4nc23)cc1,/,-10%,33%[57.1 µM],-10%,69%[57.1 µM]
C=CCn1c(SCC(=O)NC2CCCCC2)nnc1-c1cccnc1,-4%,-7%,-10%,-5%,-9%
O=C(NCc1cccnc1)/C(=C\c1ccc(-c2ccc(Br)cc2)o1)S(=O)(=O)c1ccccc1,-8%,-3%,32µM*,?,4%
COC(=O)Cn1c(=NC(=O)c2sc3ccccc3c2Cl)sc2cc(S(N)(=O)=O)ccc21,14µM*,-10%,0%,-11%,8%
CCc1ccccc1Nc1nn2c(=O)c3ccc(C(=O)NC(C)c4ccccc4)cc3nc2s1 (stereo not drawn),-7%,-13%,32%,25%,16%
COc1ccc(C(=O)/C(=C\c2ccco2)N2C=CC=CC2=C(C#N)C#N)cc1,1%,?,8.9µM*,?,3%
Cc1occc1C(=O)NCCCCNC(=O)c1ccoc1C,5%,-7%,?,-1%,-4%
COc1ccc(-c2cc(C(C)=O)c(C)n2CCC(=O)Nc2cccc(C)c2C)cc1,-6%,7%,23%[57.1 µM],-1%,7%[57.1 µM]
O=C1C(C=NCCN2CCOCC2)=C(O)c2ccccc21,28µM*,-1%,4%[57.1 µM],-67%,-14%
CCc1c(C)c2ccccc2[nH]c1=O,-25%,/,22%,/,8%
